Shown is part of a subset that was picked to be rich in hits.
ROC1-CUL1 inh: inhibitors of human ROC1-CUL1 ubiquitin ligase activity; in vitro K48 di-Ub FRET, acceptor:donor ratio, 45 min; inhibition, % at 10 µM; 140,000 tested, 0.6% active; AID 1347404; in the data active = inhibition above about 25%
* hit, by the source's call.

Results for CC1=NN(c2ccc(F)cc2)C(=O)/C1=C/c1ccc2c(c1)n(C)c(=O)n2C ?
ROC1-CUL1 inh: -0.5

How did O=C1CC[C@@H](CN(Cc2ccccc2)Cc2nc(NCc3cccs3)c3ccccc3n2)N1 do in these assays?
ROC1-CUL1 inh: 0.0

What do the screens show for `CN(C)c1ccc(C2C(C(=O)c3ccccc3)C(=O)C(=O)N2c2ccc(Cl)cc2)cc1` (stereo not given)?
ROC1-CUL1 inh: -1.9

How did O=C(O)COc1ccc(/C=C2\SC(=O)N(c3cccc(Cl)c3)C2=O)cc1 do in these assays?
ROC1-CUL1 inh: -10.0

What do the screens show for `CCOC(=O)c1c(NC(=O)COc2cccc(C(F)(F)F)c2)sc2c1CCCC2`?
ROC1-CUL1 inh: 7.4

How did CCCC1=NN(c2ccccc2)C2Oc3c(OC)cccc3C(c3cn(-c4ccccc4)nc3CCC)C12 (stereo not given) do in these assays?
ROC1-CUL1 inh: 55.9*

How did COc1ccc(CN2CCC(CO)(Cc3ccc(Cl)cc3)CC2)cc1C do in these assays?
ROC1-CUL1 inh: 7.0

How did COc1cccc(C(=O)N2CCC(C3(Cc4ccc(F)cc4)NC(=O)N(C4CCOC4)C3=O)CC2)c1 (stereo not given) do in these assays?
ROC1-CUL1 inh: 12.2

What do the screens show for `COc1cc(/C=C2/C(=O)N(c3ccc(Cl)c(Cl)c3)N=C2C)cc(OC)c1O`?
ROC1-CUL1 inh: 2.0

What do the screens show for `Cc1cccc(N2NC(=O)/C(=C/c3ccc(-c4ccc(Cl)c(C(=O)O)c4)o3)C2=O)c1`?
ROC1-CUL1 inh: 2.7

How did O=C1NN(c2ccc(Cl)c(Cl)c2)C(=O)/C1=C/c1cc(Br)ccc1O do in these assays?
ROC1-CUL1 inh: 73.2*

How did Cc1ccc(NC(=O)c2c(N)sc3c2CCC3)cc1 do in these assays?
ROC1-CUL1 inh: -2.6

What do the screens show for `COc1cc(CNc2ccc(N3CCCC3)cc2)cc(Cl)c1OCc1ccc(F)cc1`?
ROC1-CUL1 inh: -12.1

Results for C#CCN(C/C=C/c1ccccc1)S(=O)(=O)c1ccc(C)cc1 ?
ROC1-CUL1 inh: -4.1

How did CC1=CC(=O)NC2=NN(c3ccccc3)C(=O)C12 (stereo not given) do in these assays?
ROC1-CUL1 inh: 3.8

Results for COc1ccc(CC(=O)Nc2ccc(S(=O)(=O)Nc3cc(OC)nc(OC)n3)cc2)cc1 ?
ROC1-CUL1 inh: 35.4*

Results for CC(C)(C)c1ccc(/C=C/c2[nH]c(=O)[nH]c(=O)c2[N+](=O)[O-])cc1 ?
ROC1-CUL1 inh: 99.1*

What do the screens show for `Cn1c(=Nc2ccccc2)ssc1=Nc1ccccc1`?
ROC1-CUL1 inh: 9.8

How did CCOC(=O)c1ccc(-c2ccc(/C=C3/C(=O)NN(c4ccc(C)cc4)C3=O)o2)cc1 do in these assays?
ROC1-CUL1 inh: 5.6

Results for O=[N+]([O-])c1cc(-c2ccncn2)sc1[N+](=O)[O-] ?
ROC1-CUL1 inh: 40.7*

Results for Cc1cc(C(F)(F)F)n2nc(N)c(N=Nc3ccccc3)c2n1 ?
ROC1-CUL1 inh: -0.5

Results for Cc1ccc(N2NC(=O)/C(=C/c3ccc(N(C)CCC(C)C)cc3)C2=O)cc1C ?
ROC1-CUL1 inh: 17.3

How did COC(=O)C1OC(=O)C(C(=O)OC)C1c1ccccc1 (stereo not given) do in these assays?
ROC1-CUL1 inh: 2.6

How did CC1CC(=O)c2cnc(NC(=O)CN3CCN(c4ccccc4F)CC3)nc2C1 (stereo not given) do in these assays?
ROC1-CUL1 inh: 1.0

What do the screens show for `COc1ccc2occ(C(=O)c3coc4ccc(OC)cc34)c2c1`?
ROC1-CUL1 inh: 1.0

Results for CCN1CCN(C(c2ccccc2)C2C(=O)C=C(C)N(Cc3ccco3)C2=O)CC1 (stereo not given) ?
ROC1-CUL1 inh: 5.0

Results for Cc1ccc(NC(=O)c2sc3nc(-c4ccc(F)cc4)ccc3c2N)c(C)c1 ?
ROC1-CUL1 inh: -6.8

What do the screens show for `CCCN1C(=O)/C(=C\c2ccco2)C(=O)N(c2ccccc2)C1=S`?
ROC1-CUL1 inh: -5.0

Results for CCN(CC)c1ccc(/C=N/NC(=O)C2CC2c2ccccc2)c(O)c1 (stereo not given) ?
ROC1-CUL1 inh: -0.2

What do the screens show for `CCOc1ccccc1-c1n[nH]c2c1CN(CC1CCOC(C)(C)C1)CC2` (stereo not given)?
ROC1-CUL1 inh: -2.1

What do the screens show for `COc1cc2nc(-c3cc4c(c(OC)c3)OCCN(C(=O)c3ccccc3F)C4)cc(C)c2cc1OC`?
ROC1-CUL1 inh: 6.2

What do the screens show for `Cc1ccc(-c2nsc(-c3ccc(C)cc3)n2)cc1`?
ROC1-CUL1 inh: 7.3

How did CCN(Cc1ccncc1)C(=O)c1cc2c(s1)CCCCCC2 do in these assays?
ROC1-CUL1 inh: 5.1

What do the screens show for `CCOc1cc(/C=C2\SC(=Nc3ccc(C(=O)O)cc3)N(C)C2=O)ccc1O`?
ROC1-CUL1 inh: 18.5

How did CCOC(=O)c1cccc(-c2ccc(C(c3c(C)[nH][nH]c3=O)c3c(C)[nH][nH]c3=O)o2)c1 do in these assays?
ROC1-CUL1 inh: 39.3*

How did Cc1ccccc1N1C(=O)CC(=O)N=C1SCC(=O)Nc1ccc(Cl)cc1Cl do in these assays?
ROC1-CUL1 inh: -12.4

Results for O=C(CN1CCCCC1)NN1CC(=O)N(c2cccc(C(F)(F)F)c2)CC1=O ?
ROC1-CUL1 inh: 2.8

How did O=C1NN(c2ccc(Cl)cc2)C(=O)/C1=C/c1ccc(Cl)cc1 do in these assays?
ROC1-CUL1 inh: 46.1*

How did O=C1NN(c2ccc(F)cc2)C(=O)/C1=C/c1ccccc1 do in these assays?
ROC1-CUL1 inh: 4.6

What do the screens show for `CCOC(=O)c1c(C)sc(-c2c(-c3ccccc3)[nH]c3[nH]c(=O)[nH]c(=O)c23)c1O`?
ROC1-CUL1 inh: -0.7

Results for COc1ccc(-n2cnc3c(sc4nnc(-c5ccccc5)c(-c5ccccc5)c43)c2=O)cc1 ?
ROC1-CUL1 inh: -0.3

How did COC(=O)c1scc([N+](=O)[O-])c1-c1c([N+](=O)[O-])csc1C(=O)OC do in these assays?
ROC1-CUL1 inh: -0.7

What do the screens show for `CCc1ccc(CNc2ccc(O)cc2)cc1`?
ROC1-CUL1 inh: -15.3

What do the screens show for `CCOCC(=O)Nc1ccccc1C(=O)O`?
ROC1-CUL1 inh: 102.9*

How did CCn1c(=S)[nH]c2scc(-c3ccc(F)cc3)c2c1=O do in these assays?
ROC1-CUL1 inh: -1.2

What do the screens show for `Cn1ccnc1Sc1ccc([N+](=O)[O-])c(Sc2nccn2C)n1`?
ROC1-CUL1 inh: 2.9

Results for COc1ccc2c(=O)c(=O)c2c1 ?
ROC1-CUL1 inh: 71.7*

What do the screens show for `c1ccc2c(-c3ccnc4ncnn34)cccc2c1`?
ROC1-CUL1 inh: -0.6

How did CCN1C(=O)/C(=C/c2ccc(F)c(Br)c2)SC1=S do in these assays?
ROC1-CUL1 inh: 1.8

Results for O=c1/c(=C\c2cc(Cl)cc(Cl)c2O)sc2n1C(c1ccc(Cl)cc1Cl)C1=C(N=2)c2ccccc2CC1 (stereo not given) ?
ROC1-CUL1 inh: 34.7*

How did CCOC(=O)C1=C(C)N=c2s/c(=C\c3ccc(O)cc3)c(=O)n2C1c1ccc(OCC)cc1 (stereo not given) do in these assays?
ROC1-CUL1 inh: 1.7

What do the screens show for `COc1cc(C2C3=C(CCCC3=O)N=C3CCCC(=O)C32)cc(Cl)c1OCc1ccc(C(=O)O)cc1` (stereo not given)?
ROC1-CUL1 inh: 3.7

How did O=C(N/N=C/c1ccccn1)C1CC1(c1ccccc1)c1ccccc1 (stereo not given) do in these assays?
ROC1-CUL1 inh: -1.7

How did CCn1cc(C(=O)N2CCCC(C(=O)c3ccc4ccccc4c3)C2)cn1 (stereo not given) do in these assays?
ROC1-CUL1 inh: 67.5*

Results for CCc1nn(-c2cc(Oc3ccccc3C)ncn2)c(N)c1C#N ?
ROC1-CUL1 inh: 9.4

Results for Cc1ccc2c(c1)nnn2S(=O)(=O)c1ccc(C(C)(C)C)cc1 ?
ROC1-CUL1 inh: 0.0

What do the screens show for `CC(C)N(Cc1nccn1C)C(=O)c1cc(COc2ccccc2F)[nH]n1`?
ROC1-CUL1 inh: 1.4

Results for O=S(=O)(CNC(=S)c1ccccc1)c1ccccc1 ?
ROC1-CUL1 inh: 35.4*

Bioassay records: PubChem, Pan Lab, Icahn School of Medicine at Mount Sinai
